Measurements taken from PubChem BioAssay AID1159580 (chemical genetic matrix, 2015).
The whole screen tested about 5,500 compounds, of which about 2,000 (36%) were called active. Roughly 18% stayed inconclusive and do not appear here. Rule as the data show it: active = normalized growth mostly below about 0.91 (no sharp cut-off); inconclusive = no clear call, values can overlap the other calls; inactive = mostly above about 0.92. The list shows a part of the results.

Test: chemical genetic growth profiling, strain panel (AID 1159580);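 also: tested at 20 µM; growth read once vehicle control cultures reached saturation at 30 °C; 1 = growth at the plate median or of vehicle wells; lower values mean less growth of the strain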
Conditions: S. cerevisiae deletion strains, growth OD
[1] = locus YAL013W, strain DEP1, stronger effect = lower value
[2] = locus YBR229C, strain ROT2, stronger effect = lower value
[3] = locus YDL101C, strain DUN1, stronger effect = lower value
[4] = locus YEL061C, strain CIN8, stronger effect = lower value
[5] = locus YHR030C, strain SLT2, stronger effect = lower value
[6] = locus YLR039C, strain RIC1, stronger effect = lower value
[7] = locus YJL095W, strain BCK1, stronger effect = lower value

Measured: normalized growth

COC(=O)c1cc(OC)c(OC)c(OC)c1NS(=O)(=O)c1cc(OC)ccc1OC
inactive: [1] 0.999 | [2] 0.999 | locus YCL061C, strain MRC1, stronger effect = lower value 0.974 | [3] 0.968 | locus YDL134C, strain PPH21, stronger effect = lower value 1.02 | locus YDR150W, strain NUM1, stronger effect = lower value 0.984 | [4] 1.03 | locus YGR078C, strain PAC10, stronger effect = lower value 0.983 | locus YGR229C, strain SMI1, stronger effect = lower value 1.01 | [5] 0.965 | locus YHR087W, strain rtc3, stronger effect = lower value 1.03 | locus YJR043C, strain POL32, stronger effect = lower value 0.987 | locus YJR075W, strain HOC1, stronger effect = lower value 0.992 | [6] 0.984 | locus YLR058C, strain SHM2 (second series), stronger effect = lower value 1.02 | locus YLR085C, strain ARP6, stronger effect = lower value 1.02 | locus YLR262C, strain YPT6, stronger effect = lower value 1.02 | locus YML094W, strain GIM5, stronger effect = lower value 1.04 | locus YMR219W, strain ESC1, stronger effect = lower value 1 | locus YMR263W, strain SAP30, stronger effect = lower value 1 | locus YNL128W, strain TEP1, stronger effect = lower value 1 | locus YNL153C, strain GIM3, stronger effect = lower value 0.992 | locus YNL298W, strain CLA4 (second series), stronger effect = lower value 0.987 | locus YNL322C, strain KRE1, stronger effect = lower value 0.996 | locus YNR030W, strain Alg12, stronger effect = lower value 1.01 | locus YOL006C, strain TOP1, stronger effect = lower value 0.981 | locus YPL055C, strain LGE1, stronger effect = lower value 1.03 | locus YPL241C, strain CIN2, stronger effect = lower value 0.983 | locus YPR135W, strain CTF4, stronger effect = lower value 0.969

COc1cc(O)c(C(=O)c2ccccc2)cc1O
inactive: [1] 1.02 | locus YAL021C, strain ccr4, stronger effect = lower value 1.01 | locus YAL026C, strain drs2, stronger effect = lower value 0.963 | locus YAL030W, strain snc1, stronger effect = lower value 1.01 | locus YBL061C, strain skt5, stronger effect = lower value 1.01 | locus YBR009C, strain hhf1, stronger effect = lower value 0.969 | locus YBR021W, strain FUR4, stronger effect = lower value 1.07 | locus YBR023C, strain chs3, stronger effect = lower value 0.985 | locus YBR171W, strain sec66, stronger effect = lower value 1.01 | [2] 1.02 | locus YBR231C, strain swc5, stronger effect = lower value 1.01 | locus YBR279W, strain paf1, stronger effect = lower value 0.988 | locus YCL011C, strain gbp2, stronger effect = lower value 0.971 | locus YCL016C, strain dcc1, stronger effect = lower value 0.965 | locus YCL029C, strain bik1, stronger effect = lower value 0.978 | locus YCL069W, strain vba3, stronger effect = lower value 0.996 | locus YCR088W, strain abp1, stronger effect = lower value 1 | locus YDL005C, strain med2, stronger effect = lower value 1.01 | locus YDL035C, strain GPR1, stronger effect = lower value 1.07 | locus YDL040C, strain nat1, stronger effect = lower value 1 | locus YDL074C, strain BRE1, stronger effect = lower value 1.01 | [3] 0.998 | locus YDL185W, strain tfp1, stronger effect = lower value 0.972 | locus YDL192W, strain arf1, stronger effect = lower value 0.971 | locus YDR001C, strain nth1, stronger effect = lower value 1.02 | locus YDR069C, strain doa4, stronger effect = lower value 1.02 | locus YDR101C, strain arx1, stronger effect = lower value 1.01 | locus YDR137W, strain rgp1, stronger effect = lower value 0.857 | locus YDR159W, strain sac3, stronger effect = lower value 0.973 | locus YDR162C, strain NBP2, stronger effect = lower value 1.02 | locus YDR195W, strain ref2 1.03 | locus YDR297W, strain sur2, stronger effect = lower value 0.99 | locus YDR318W, strain mcm21, stronger effect = lower value 0.963 | locus YDR334W, strain swr1, stronger effect = lower value 1.03 | locus YDR335W, strain msn5, stronger effect = lower value 0.988 | locus YDR388W, stronger effect = lower value 0.979 | locus YDR502C, strain sam2, stronger effect = lower value 0.965 | locus YEL003W, strain gim4, stronger effect = lower value 0.985 | locus YEL037C, strain rad23, stronger effect = lower value 1.01 | locus YEL061C, strain CIN8 (second series), stronger effect = lower value 1.01 | [4] 1.03 | locus YER015W, strain faa2, stronger effect = lower value 0.966 | locus YER016W, strain bim1, stronger effect = lower value 1 | locus YER110C, stronger effect = lower value 0.964 | locus YER111C, strain swi4, stronger effect = lower value 1.02 | locus YER155C, strain BEM2, stronger effect = lower value 1.01 | locus YER167W, strain BCK2, stronger effect = lower value 1 | locus YFR010W, strain ubp6, stronger effect = lower value 1.03 | locus YGL078C, strain dbp3, stronger effect = lower value 0.937 | locus YGL086W, strain mad1, stronger effect = lower value 0.974 | locus YGL167C, strain pmr1, stronger effect = lower value 0.999 | locus YGL173C, strain kem1, stronger effect = lower value 1 | locus YGL227W, strain vid30, stronger effect = lower value 1.01 | locus YGL240W, strain doc1, stronger effect = lower value 0.944 | locus YGL248W, strain PDE1, stronger effect = lower value 1.05 | locus YGL253W, strain hxk2, stronger effect = lower value 1.04 | locus YGR135W, strain pre9, stronger effect = lower value 0.923 | locus YGR252W, strain gcn5, stronger effect = lower value 1 | locus YHR013C, strain ard1, stronger effect = lower value 1.05 | locus YHR027C, strain rpn1, stronger effect = lower value 1.02 | locus YHR079C, strain IRE1 (second series), stronger effect = lower value 0.959 | locus YHR094C, strain hxt1, stronger effect = lower value 0.974 | locus YHR129C, strain ARP1, stronger effect = lower value 1.02 | locus YHR142W, strain chs7, stronger effect = lower value 1.01 | locus YHR200W, strain rpn10, stronger effect = lower value 0.968 | locus YIL066C, strain RNR3, stronger effect = lower value 1.03 | locus YIL073C, strain SPO22, stronger effect = lower value 1 | locus YIL125W, strain kgd1, stronger effect = lower value 1 | locus YIR030C, strain dcg1, stronger effect = lower value 0.976 | locus YJL092W, strain hpr5, stronger effect = lower value 1.01 | locus YJL095W, strain BCK1 (second series), stronger effect = lower value 0.996 | [7] 0.978 | locus YJL115W, strain asf1, stronger effect = lower value 1.02 | locus YJL129C, strain trk1, stronger effect = lower value 0.948 | locus YJL134W, strain LCB3, stronger effect = lower value 1 | locus YJL154C, strain vps35, stronger effect = lower value 1.02 | locus YJL164C, strain tpk1, stronger effect = lower value 0.958 | locus YJL166W, strain qcr8, stronger effect = lower value 0.993 | locus YJL168C, strain set2, stronger effect = lower value 0.989 | locus YJL187C, strain SWE1 (second series), stronger effect = lower value 0.993 | locus YJL187C, strain SWE1, stronger effect = lower value 0.996 | locus YKL009W, strain mrt4, stronger effect = lower value 0.892 | locus YKL068W, stronger effect = lower value 0.982 | locus YKL085W, strain MDH1 (second series), stronger effect = lower value 0.97 | locus YKL085W, strain MDH1, stronger effect = lower value 0.97 | locus YKL160W, strain elf1, stronger effect = lower value 0.945 | locus YKR001C, strain vps1, stronger effect = lower value 1.01 | locus YKR026C, strain gcn3, stronger effect = lower value 1.02 | locus YKR091W, strain srl3, stronger effect = lower value 1.01 | locus YLL001W, strain dnm1, stronger effect = lower value 0.951 | locus YLL026W, stronger effect = lower value 1.01 | locus YLL041C, strain sdh2, stronger effect = lower value 1.01 | locus YLR027C, strain aat2, stronger effect = lower value 1.01 | [6] 0.963 | locus YLR058C, strain SHM2, stronger effect = lower value 1.01 | locus YLR102C, strain apc9, stronger effect = lower value 0.97 | locus YLR221C, strain rsa3, stronger effect = lower value 0.988 | locus YLR258W, strain gsy2, stronger effect = lower value 0.962 | locus YLR268W, strain sec22, stronger effect = lower value 0.976 | locus YLR320W, strain mms22, stronger effect = lower value 0.944 | locus YLR330W, strain CHS5, stronger effect = lower value 1.02 | locus YLR342W, strain FKS1, stronger effect = lower value 0.993 | locus YLR357W, strain rsc2, stronger effect = lower value 0.994 | locus YLR370C, strain arc18, stronger effect = lower value 1 | locus YLR371W, strain rom2, stronger effect = lower value 0.966 | locus YLR384C, strain iki3, stronger effect = lower value 0.996 | locus YLR418C, strain cdc73, stronger effect = lower value 1.03 | locus YML016C, strain PPZ1, stronger effect = lower value 1.01 | locus YML032C, strain rad52, stronger effect = lower value 0.967 | locus YML120C, strain ndi1, stronger effect = lower value 0.965 | locus YML124C, strain tub3, stronger effect = lower value 0.97 | locus YMR058W, strain fet3, stronger effect = lower value 1.02 | locus YMR078C, strain ctf18, stronger effect = lower value 0.952 | locus YMR125W, strain sto1, stronger effect = lower value 1.01 | locus YMR129W, stronger effect = lower value 1 | locus YMR205C, strain PFK2, stronger effect = lower value 0.991 | locus YMR223W, strain ubp8, stronger effect = lower value 0.932 | locus YMR231W, strain pep5, stronger effect = lower value 1.01 | locus YMR307W, strain GAS1, stronger effect = lower value 1.19 | locus YNL067W, strain RPL9B, stronger effect = lower value 1.01 | locus YNL071W, strain lat1, stronger effect = lower value 0.982 | locus YNL209W, strain ssb2, stronger effect = lower value 0.947 | locus YNL233W, strain BNI4, stronger effect = lower value 1.04 | locus YNL248C, strain rpa49, stronger effect = lower value 1.03 | locus YNL250W, strain rad50, stronger effect = lower value 0.924 | locus YNL271C, strain bni1, stronger effect = lower value 0.951 | locus YNL298W, strain CLA4, stronger effect = lower value 0.995 | locus YNL307C, strain MCK1, stronger effect = lower value 0.971 | locus YNL322C, strain KRE1 (second series), stronger effect = lower value 0.973 | locus YNR049C, strain mso1, stronger effect = lower value 1.03 | locus YNR052C, strain pop2, stronger effect = lower value 0.96 | locus YOL012C, strain htz1 1.3 | locus YOL147C, strain pex11, stronger effect = lower value 0.979 | locus YOR001W, strain rrp6, stronger effect = lower value 0.995 | locus YOR061W, strain CKA2, stronger effect = lower value 1.01 | locus YOR069W, strain VPS5, stronger effect = lower value 0.999 | locus YOR070C, strain gyp1, stronger effect = lower value 0.983 | locus YOR080W, strain dia2, stronger effect = lower value 1.02 | locus YOR083W, strain WHI5, stronger effect = lower value 0.933 | locus YOR106W, strain vam3, stronger effect = lower value 0.917 | locus YOR136W, strain idh2, stronger effect = lower value 0.977 | locus YOR144C, strain elg1, stronger effect = lower value 0.976 | locus YOR184W, strain ser1, stronger effect = lower value 1.07 | locus YOR265W, strain rbl2, stronger effect = lower value 1.01 | locus YOR270C, strain vph1, stronger effect = lower value 0.974 | locus YOR290C, strain snf2, stronger effect = lower value 0.946 | locus YOR316C, strain cot1, stronger effect = lower value 0.958 | locus YPL051W, strain arl3, stronger effect = lower value 0.924 | locus YPL078C, strain atp4, stronger effect = lower value 0.952 | locus YPL106C, strain sse1, stronger effect = lower value 0.943 | locus YPL240C, strain hsp82, stronger effect = lower value 0.997 | locus YPR119W, strain clb2, stronger effect = lower value 0.95 | locus YPR141C, strain kar3, stronger effect = lower value 0.96 | locus YPR163C, strain tif3, stronger effect = lower value 0.94 | locus YPR167C, strain met16, stronger effect = lower value 0.953 | strain wtn01, stronger effect = lower value 0.998
active: locus YDR392W, strain spt3, stronger effect = lower value 0.705 | locus YER155C, strain BEM2 (second series), stronger effect = lower value 0.764 | locus YLR262C, strain YPT6 (second series), stronger effect = lower value 0.768

COc1ccc(C(C)=O)c(O)c1
inactive: [5] 0.966 | locus YHR079C, strain IRE1, stronger effect = lower value 0.965 | [7] 0.968 | locus YJR066W, strain TOR1, stronger effect = lower value 0.905 | locus YLR113W, strain HOG1, stronger effect = lower value 0.96 | locus YNL183C, strain NPR1, stronger effect = lower value 0.892 | locus YOR231W, strain MKK1, stronger effect = lower value 0.968 | locus YPL256C, strain CLN2, stronger effect = lower value 0.957
